Reference: PubChem BioAssay (NCI)
The panel holds about 83,000 compounds, 20% with a hit somewhere; the sample as a whole holds those more often.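 Assay: single dose, 48 h. Readout: percent growth (0 = no net growth; negative = cell death). Active: <10.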 Unmarked numbers belong to inactive results. The source made the active and inactive calls.

Tested on: CAKI-1 renal
Experiment: NCI-60 one-dose screen, 48 h (100 = growth as untreated, 0 = no growth, -100 = all killed)
Conditions: 10 µM

Structure (SMILES) | growth
COP(=O)(CC(F)(F)C(F)(F)F)OC | 10.3%
CC12OOC(C)(OO1)C2CCC(=O)NCCNc1ccnc2cc(Cl)ccc12 (stereo not drawn) | 78.2%
CC[C@]12C=CCN3CC[C@@]4(c5ccc(OC)cc5N(C)[C@H]4[C@@](O)(C(=O)OC)[C@@H]1OC(=O)CCC[P+](c1ccc(C)cc1)(c1ccc(C)cc1)c1ccc(C)cc1)[C@@H]32 | -95.3% (active)
CC(C)N=C([Se])NC(=O)c1ccccc1 | -80.7% (active)
CC[C@]12C=CCN3CC[C@@]4(c5ccc(OC)cc5N(C)[C@H]4[C@@](O)(C(=O)OC)[C@@H]1OC(=O)CCC[P+](C1CCCCC1)(C1CCCCC1)C1CCCCC1)[C@@H]32 | -8.49% (active)
CC1=C(COCCOC(=O)c2ccc(S(=O)(=O)F)cc2)C2=C(C)C3(CC3)[C@@](C)(O)C(=O)C2=C1 | -1.85% (active)
CC1=C(CCC=NNC(N)=O)C2=C(C)C3(CC3)[C@@](C)(O)C(=O)C2=C1 | -59.8% (active)
CCOP(=O)(CC(F)(F)C(F)(F)F)OCC | 2.63% (active)
CC(=O)Oc1ccccc1C(=O)NC([Se])=NC1CCCCC1 | -75.4% (active)
CC1=C(CCC=O)C2=C(C)C3(CC3)[C@@](C)(O)C(=O)C2=C1 | -100% (active)
O=C(NC([Se])=NC1CCCCC1)c1ccc2c(c1)OCO2 | 39.6%
COc1ccc(/C=C/C(=O)c2nc3ccccc3n2Cc2ccc(Br)cc2)cc1 | 68%
C[C@H]1[C@H](OC(=O)CCC(=O)N(CCCc2cn(-c3ccc([N+](=O)[O-])cc3)nn2)CCNc2ccnc3cc(Cl)ccc23)O[C@@H]2OC3(C)CC[C@H]4[C@H](C)CC[C@@H]1[C@@]24OO3 | 37.4%
